TMEM16A act: activators or potentiators of mouse TMEM16A chloride channel | B-score at 10 µM | AID 623877 | HEK293 TMEM16A/YFP-H148Q/I152L, iodide quench fluorescence; stronger effect = lower value | Q8BHY3 | actives 0.3% (n = 340,000);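 active = fluorescence-ratio B-score plate-corrected deviation score at least 3 library SD below zero, with starting fluorescence score within 5 deviations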;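 note: channel opened by trigger with iodide after compound preincubation; score built on the fluorescence ratio of max minus min over baseline; more negative score means more quench and so TMEM16A activation or potentiation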
MEKK2 WT-MEK5: raises or lowers MEK5 binding to wildtype human MEKK2 PB1 domain; AID 1531; Q9Y2U5; actives 1.1% (n = 290,000); binding response (% of control), % at 10 µM; bead flow cytometry, Alexa488-MEK5 binding to MEKK2 WT; actives lie on both sides; in the data active = binding response below about 67% or above about 130%
MEKK2 mut-MEK5: signal of MEK5 binding to mutant human MEKK2 PB1 domain | bead flow cytometry, Alexa488-MEK5 binding to MEKK2 mutant | percent response, % at 10 µM | actives 0.35% (n = 290,000); in the data active = percent response above about 24%, passing the limit was not always enough
MEKK3 PB1 HTS: MEKK3-MEK5 PB1 interaction, increase or decrease; Q99759; bead-based flow cytometry, Alexa488-MEK5 binding to MEKK3; actives lie on both sides; 0 = blocked by unlabeled MEK5, 100 = vehicle; binding response (% of control), % at 10 µM; actives 1.4% (n = 290,000);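 active = binding response more than 3 SD above or below the average of its plate-row segment, actives on both sides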;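 note: Alexa488 bead fluorescence after subtracting the streptavidin-only scavenger bead signal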
Target sequence (Q99759 whole entry, looked up): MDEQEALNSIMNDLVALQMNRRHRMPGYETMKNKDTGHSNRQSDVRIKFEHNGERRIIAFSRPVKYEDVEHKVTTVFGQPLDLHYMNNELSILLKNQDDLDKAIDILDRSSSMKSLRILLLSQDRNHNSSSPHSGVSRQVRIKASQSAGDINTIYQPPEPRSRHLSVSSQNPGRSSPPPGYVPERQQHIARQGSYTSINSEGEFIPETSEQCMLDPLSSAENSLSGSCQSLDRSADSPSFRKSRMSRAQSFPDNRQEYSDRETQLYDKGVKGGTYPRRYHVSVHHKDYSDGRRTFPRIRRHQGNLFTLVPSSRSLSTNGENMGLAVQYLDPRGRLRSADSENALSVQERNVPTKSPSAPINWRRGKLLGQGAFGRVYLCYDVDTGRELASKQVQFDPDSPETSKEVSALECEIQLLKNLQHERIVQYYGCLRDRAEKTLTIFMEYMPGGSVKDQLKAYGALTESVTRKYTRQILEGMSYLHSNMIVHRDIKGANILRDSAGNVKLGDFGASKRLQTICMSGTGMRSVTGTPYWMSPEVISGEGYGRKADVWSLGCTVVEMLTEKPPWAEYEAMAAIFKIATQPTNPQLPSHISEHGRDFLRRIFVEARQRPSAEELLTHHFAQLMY
ANO1 block: mouse TMEM16A channel inhibition, primary screen; Q8BHY3; HEK293 TMEM16A/YFP iodide influx fluorescence, ionomycin; normalized B-score (activity score, 25-100; higher = stronger inhibition) at 10 µM; actives 1.2% (n = 310,000); AID 588511;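 active = ratio plate-corrected score three or more library SD toward inhibition, starting fluorescence score within five deviations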;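 note: score derived from kinetic fluorescence span divided by baseline fluorescence per well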
NTR1 agonist: NTR1 (human) agonism. P30989. NTR1-U2OS beta-arrestin-GFP spot imaging, agonist mode. activation, % at 20 µM. actives 0.17% (n = 330,000);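 active = activation at or above 40% of the spot to cytoplasm intensity ratio, with at least 20 cells analyzed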;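 note: 0% = DMSO without peptide and 100% = 100 nM NTR1 peptide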
MEKK2wt confirm: raises or lowers MEK5 binding to wildtype human MEKK2, retest; shares compounds with MEKK3 PB1 HTS; actives 2.4% (n = 5,900); binding response (% of control), % at 10 µM; AID 1892; bead flow cytometry, Alexa488-MEK5 binding to MEKK2 WT; actives lie on both sides; in the data active = binding response below about 16% or above about 210%; inactive = in between
MEKK2mut-MEK5: signal of MEK5 binding to mutant human MEKK2, retest. actives 2% (n = 5,900). percent response, % at 10 µM. AID 1893. bead flow cytometry, Alexa488-MEK5 binding to MEKK2 mutant. shares compounds with MEKK3 PB1 HTS; in the data active = percent response mostly above about 71%, no sharp cut-off; inactive = mostly below about 38%;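 note: higher means compound restores mutant binding toward wildtype level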
MEKK3 confirm: confirmation of inhibitors of MEK5 binding to human MEKK3; shares compounds with MEKK3 PB1 HTS; AID 1894; binding response (% of control), % at 10 µM; actives 1.8% (n = 5,900); bead flow cytometry, Alexa488-MEK5 binding to MEKK3; stronger effect = lower value;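 active = binding response below 72% of control, or above a set upper limit, though filed actives all read lower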;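 note: 100% = DMSO only wells and 0% = binding blocked by excess unlabeled MEK5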
NTR1 ag confirm: NTR1 (human) agonism, confirmed. activation, % at 20 µM. NTR1-U2OS beta-arrestin-GFP translocation imaging. actives 38% (n = 480). AID 504550. shares compounds with NTR1 agonist;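 active = mean activation at 20 µM of at least 40%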;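 note: 0% = DMSO without peptide and 100% = 100 nM NTR1 peptide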
* = called active by the depositor; [ ] = dose if it differs, or a comment. Hits are enriched below; roughly 3.4% of the tested compounds scored in any of these assays.

Results for CN1C(=O)C(C)(C2=CCCCC2)C(=O)NC1=S (stereo unspecified) ?
TMEM16A act: inactive

Results for O=C(Nc1ccc(Cl)cc1)OC1CN2CCC1CC2 (stereo unspecified) ?
TMEM16A act: inactive; MEKK2 WT-MEK5: 93.0; MEKK2 mut-MEK5: -8.0; MEKK3 PB1 HTS: 86.0; ANO1 block: inactive; NTR1 agonist: -1.4

Results for N#CCCn1cc(C(=O)O)c(-c2cccc([N+](=O)[O-])c2)n1 ?
TMEM16A act: inactive; MEKK2 WT-MEK5: 100.0; MEKK2 mut-MEK5: -2.0; MEKK3 PB1 HTS: 99.0; ANO1 block: inactive; NTR1 agonist: -0.8

What do the screens show for `OC1(c2ccc(F)cc2)CC2CCC(C1)N2Cc1nnnn1C1CCCCC1` (stereo unspecified)?
TMEM16A act: inactive; ANO1 block: inactive; NTR1 agonist: 0.7

How did CC1CC2(C)C(CCC3C2CCC2(C)C(OP(=O)(N4CC4)N4CC4)CCC32)CC1=O (stereo unspecified) do in these assays?
TMEM16A act: inactive

What do the screens show for `O=c1[nH]c(=O)n(-c2cccc3ccccc23)c(O)c1/C=N/N1CCCCC1c1cccnc1` (stereo unspecified)?
TMEM16A act: inactive; MEKK2 WT-MEK5: 106.0; MEKK2 mut-MEK5: 0.0; MEKK3 PB1 HTS: 134.0*; ANO1 block: inactive; NTR1 agonist: 0.1; MEKK2wt confirm: 102.0; MEKK2mut-MEK5: -2.0; MEKK3 confirm: 102.0

What do the screens show for `COc1ccc2[nH]c(C)c(CCNCc3cc(OC)c4c(c3)OCO4)c2c1`?
TMEM16A act: inactive; NTR1 agonist: 1.9

What do the screens show for `CN1CC[C@@H](c2ccc(F)cc2)[C@H](COc2ccc3c(c2)OCO3)C1`?
MEKK2 WT-MEK5: 121.0; MEKK2 mut-MEK5: 4.0; MEKK3 PB1 HTS: 100.0

What do the screens show for `c1ccc(-c2cc(-c3ccccc3)[n+](-c3ccccc3)c(-c3ccccc3)c2)cc1`?
TMEM16A act: inactive; MEKK2 WT-MEK5: 112.0; MEKK2 mut-MEK5: 5.0; MEKK3 PB1 HTS: 100.0; ANO1 block: 25*; NTR1 agonist: 67.0*; NTR1 ag confirm: 65.3*

What do the screens show for `Cc1ccc(-c2cc(-c3ccccc3)cc(-c3ccccc3)[n+]2-c2ccccc2)cc1`?
TMEM16A act: inactive; ANO1 block: 100*; NTR1 agonist: 50.3*; NTR1 ag confirm: 82.4*

Results for COc1cc(OC)c(OC)cc1CNCCc1cccc(F)c1 ?
TMEM16A act: inactive; MEKK2 WT-MEK5: 103.0; MEKK2 mut-MEK5: 10.0; MEKK3 PB1 HTS: 104.0; ANO1 block: inactive; NTR1 agonist: -1.4

Results for COC(=O)C[C@]1(C(=O)OC)CN(C#N)N(c2ccc(Cl)cc2)C12c1ccccc1-c1ccccc12 ?
TMEM16A act: inactive; MEKK2 WT-MEK5: 93.0; MEKK2 mut-MEK5: 2.0; MEKK3 PB1 HTS: 92.0; ANO1 block: inactive; NTR1 agonist: 41.3*; NTR1 ag confirm: 62.2*

Results for O=C(COc1ccc(S(=O)(=O)N2CCOCC2)cc1)N1CCN(Cc2ccc3c(c2)OCO3)CC1 ?
TMEM16A act: inactive; MEKK2 WT-MEK5: 100.0; MEKK2 mut-MEK5: 8.0; MEKK3 PB1 HTS: 97.0; ANO1 block: inactive; NTR1 agonist: 3.7
